Data as given in PubChem BioAssay (Tox21).
Inconclusive results are not listed. Values without a mark were called inactive. Active and inactive are the calls of the source. Unless noted, the call rests on the fitted dose curve.

Experiment: qHTS assay to identify small molecule agonists of H2AX - cell viability counter screen (AID 1224847);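 further: wild-type CHO-K1 cells; top concentration of the series differs between compounds; nearly all actives have a fitted effect of over 30% in size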
Details: CHO-K1 viability, CellTiter-Glo luminescence, 3 h; series mostly up to 154 µM; activity change, negative = cytotoxicity: at the top concentration
Method in brief: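 Cells plated first: CHO-K1, 1000 per well in 10% FBS medium, incubated overnight at 37C. Then 15-point compound titration added (final DMSO 0.76%) for 3 hr. Finally CellTiter-Glo added and luminescence read.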
On the % scale 0 is the no-effect control and ±100 the full control effect.

| Compound | activity change, negative = cytotoxicity |
| --- | --- |
| Oc1c(I)cc(I)c2cccnc12 | 8.46% [at 70.9 µM] |
| CN1CCCC(n2nc(Cc3ccc(Cl)cc3)c3ccccc3c2=O)CC1 (centres undefined) | 4.31% [at 70.9 µM] |
| CCC=CC#N | -9.02% |
| CC1CC(C)C(=O)C1=O (centres undefined) | 0.901% |
| C1COC1 | 1.72% |
| CCCCCCC(C)(C)C(=O)O | 7.52% |
| CC1CC(OC(=O)C(O)c2ccccc2)CC(C)(C)N1C (centres undefined) | 0.754% [at 70.9 µM] |
| CCOC(C)=O | 0.314% |
| CCCCC(CC)COP(=O)(O)O (centres undefined) | -2.87% |
| CC(CCC(=O)O)C(=O)O (centres undefined) | 1.08% |
| CCC(C)COC(=O)CC(C)C (centres undefined) | -6.54% |
| CCCCN(CCCC)C(C(N)=O)c1ccc(OC)cc1 (centres undefined) | 5.8% [at 70.9 µM] |
| Cc1ccco1 | 1.44% |
| CCOC(=O)/C=C/C(=O)OCC | 1.73% |
| O=c1[nH]c2ccc(Cl)cc2o1 | 0.447% |
| O=C1Cc2cc(Cl)ccc2N1 | -0.362% [at 70.9 µM] |
| CCC(C)COC(C)=O (centres undefined) | -0.369% |
| Nc1nnc(-c2ccc([N+](=O)[O-])o2)o1 | -1.37% |
| N#[N+]c1ccc2c(S(=O)(=O)[O-])cccc2c1O | -11.2% |
| Cc1cc(O)c(C)c(C)c1O | 0.607% [at 70.9 µM] |
| CC(=O)OCC(=O)NCCCOc1cccc(CN2CCCCC2)c1 | 1.61% [at 70.9 µM] |
| O=C(/C=C/c1ccccc1)OCCc1ccccc1 | 1.67% |
| CC(=O)Nc1ccc(C)cc1C | 10.2% |
| CCCCCC[C@@H](O)C/C=C\CCCCCCCC(=O)O | -3.83% |
| NCCNCCO | 0.875% |
| O=C(O)C[C@H](NC(=O)OCc1ccccc1)C(=O)O | 2.2% |
| CCOC(=O)c1ccc(I)cc1 | -5.27% |
| CC(=O)c1ccc([N+](=O)[O-])cc1 | -5.27% |
| CC[N+](CC)(CCNC(=O)C(=O)NCC[N+](CC)(CC)Cc1ccccc1Cl)Cc1ccccc1Cl | 5.18% [at 70.9 µM] |

Experiment: qHTS assay to identify small molecule antagonists of the estrogen related receptor (ERR) signaling pathway from Tox21 library (AID 1224848; active means well fitted inhibition curve with a large enough effect in the repeat runs; further: nearly all actives have a fitted effect of over 50% in size; further: potency means the concentration at half of the fitted maximal effect)
Details: ERR reporter cell line, luciferase antagonist mode, 18 h; series mostly up to 92.4 µM; activity, negative = inhibition: at the top concentration
Method in brief: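 Reading was by luminescence 30 min after ONE-Glo addition. Before that, ERR cells at 2,000 per well had rested 6 h at 37 C/5% CO2 and then received pin-tooled compounds in DMSO for 18 h at 37 C.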

| Compound | activity, negative = inhibition | Potency |
| --- | --- | --- |
| C=C(C)[C@@H]1CCC2=CCC[C@@H](C)[C@]2(C)C1 | -12.4% | – |
| O=C1c2ccccc2C(=O)c2c(O)c(O)cc(O)c21 | -12.1% | – |
| CC1CC(OC(=O)C(O)c2ccccc2)CC(C)(C)N1C (centres undefined) | -6.8% [at 42.5 µM] | – |
| CC(CCC(=O)O)C(=O)O (centres undefined) | 5.08% | – |
| CCCCCC[C@@H](O)C/C=C\CCCCCCCC(=O)OCC(O)CO (some centres undefined) | 0.31% | – |
| CCOC(=O)/C=C/C(=O)OCC | 8.08% | – |
| O=c1[nH]c2ccc(Cl)cc2o1 | 5.18% | – |
| O=C1Cc2cc(Cl)ccc2N1 | 0.694% [at 42.5 µM] | – |
| CCC(C)COC(C)=O (centres undefined) | 3.15% | – |
| N#[N+]c1ccc2c(S(=O)(=O)[O-])cccc2c1O | -3.24% | – |
| Cc1cc(O)c(C)c(C)c1O | 3.5% [at 42.5 µM] | – |
| CC(=O)OCC(=O)NCCCOc1cccc(CN2CCCCC2)c1 | 7.93% [at 42.5 µM] | – |
| CC(=O)Nc1ccc(C)cc1C | 3.29% | – |
| COC(=O)c1nc(Cl)c(Cl)nc1N | – | 29.8 µM (active) |
| CCCCCC[C@@H](O)C/C=C\CCCCCCCC(=O)O | -0.212% | – |
| NCCNCCO | 1.22% | – |
| Cc1ccc2c(Br)cc(Br)c(O)c2n1 | – | 8.41 µM (active) |
| CCOC(=O)c1ccc(I)cc1 | -9.49% | – |
| CC(=O)c1ccc([N+](=O)[O-])cc1 | -4.8% | – |
| CC[N+](CC)(CCNC(=O)C(=O)NCC[N+](CC)(CC)Cc1ccccc1Cl)Cc1ccccc1Cl | 13.7% [at 42.5 µM] | – |
